# Most compounds without a hit are left out; they make up all but 2.4% or so of the library.
# D2 antagonist: D2 dopamine receptor (human) antagonism. HEK293 TREx D2 cells, calcium flux, dopamine EC80. inhibition, % at 10 µM. 340,000 compounds, 2% hits; in the data active = inhibition above about 30%; inactive = below that, where a call was filed
# Target sequence (P14416 whole entry, looked up): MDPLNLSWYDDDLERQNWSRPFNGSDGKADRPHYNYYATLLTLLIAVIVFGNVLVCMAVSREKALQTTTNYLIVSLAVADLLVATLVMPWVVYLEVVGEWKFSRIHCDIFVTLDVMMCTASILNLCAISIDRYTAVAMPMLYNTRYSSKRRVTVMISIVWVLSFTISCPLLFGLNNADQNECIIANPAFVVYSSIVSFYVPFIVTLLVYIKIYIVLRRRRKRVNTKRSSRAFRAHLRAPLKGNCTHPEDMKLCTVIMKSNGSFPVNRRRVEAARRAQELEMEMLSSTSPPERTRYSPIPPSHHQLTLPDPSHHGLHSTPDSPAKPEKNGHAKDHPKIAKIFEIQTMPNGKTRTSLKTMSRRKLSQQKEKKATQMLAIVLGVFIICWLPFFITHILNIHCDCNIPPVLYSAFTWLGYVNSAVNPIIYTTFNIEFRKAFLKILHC
#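 Calcium mobilization kinetics were recorded at 1 s intervals in tetracycline-induced HEK293 T-REx D2 cells, first for 180 s after compound addition and then 180 s after EC80 dopamine.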
# D2 PAM-1: positively modulates the human D2 dopamine receptor allosterically; P14416; HEK293 T-REx D2, calcium flux, EC20 dopamine potentiation; potentiation, % at 10 µM; 340,000 compounds, 0.34% hits;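 active = potentiation over 3 SD above the plate norm, cut at about 30% in these data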
#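 Potentiation of an EC20 dopamine calcium response is measured in a force-coupled, tetracycline-inducible Hek293 Trex D2 line. Compound-only kinetic reads over 180 s flag agonists before dopamine addition.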
# D2 ag-1: agonists of human D2 dopamine receptor; P14416; HEK293 T-REx D2 cells, calcium flux agonist mode; activation, % at 2 µM; 340,000 compounds, 0.53% hits;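 active = activation over 3 SD above normal in the single-dose calcium agonist read, cut at about 30% in these data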
#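 Tetracycline-induced HEK293 T-REx cells with force-coupled D2 receptor, plated overnight at 30 C, loaded with no-wash calcium dye. After a 10 s baseline, compound was pin-added and calcium flux read kinetically for 180 s; calcium rises flagged agonists.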
# D2 PAM-2: positive allosteric modulators of human D2 dopamine receptor | 360,000 compounds, 0.23% hits | P14416 | DiscoveRx D2 beta-arrestin cells, luminescence, 90 min; 100% = 57 uM dopamine signal | potentiation, % (test concentration not listed); in the data active = potentiation above about 50%
#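 PathHunter beta-arrestin assay in DiscoveRx D2 cells. Compounds were added with an EC20 of dopamine (50 nM final) for 90 min at 37 deg C. Luminescence was read 1 h after detection reagent, with 57 uM dopamine as the EC100 control.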
# D2 ag-2: agonists of human D2 dopamine receptor (beta-arrestin); P14416; DiscoveRx PathHunter D2 beta-arrestin, luminescence, 90 min; 100% = 57 uM dopamine signal; activation, % (concentration not given with the values); 360,000 compounds, 0.084% hits; AID 624465; in the data active = activation above about 40%
#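 DiscoveRx PathHunter D2 beta-arrestin cells (2,100/well) attached overnight, then compound-stimulated 90 min at 37 C in HBSS/10 mM HEPES/0.1% Tween-20 buffer; beta-galactosidase complementation read by luminescence after 1 h at ambient temperature. Dopamine 57 uM final (EC100) as control.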
# Numbers stand for hits; - = inactive; ? = inconclusive; . = not tested or not shown.
SMILES,D2 antagonist,D2 PAM-1,D2 ag-1,D2 PAM-2,D2 ag-2
COc1cccc(OC)c1OCCN1CCN(C(c2ccccc2)c2ccccc2)CC1,-,-,-,-,-
COc1cc(OC)c(NC(=O)CSC2=Nc3ccccc3N=C(c3ccc(F)cc3)C2)cc1Cl,.,-,-,.,.
CCC(C)(C)NC(=O)c1ccc2c(c1)S(=O)(=O)c1ccccc1C2=O,-,-,-,71,-
CCOc1ccccc1NC(=O)c1cc2c(=O)[nH]c3ccccc3c2s1,.,-,-,.,.
Cc1ccccc1Cn1ccc(NC(=O)c2nn(C)cc2[N+](=O)[O-])n1,31.0,-,-,-,-
Cn1cc(S(=O)(=O)CC(=O)Nc2ccc(Br)cc2)c2ccccc21,39.2,-,-,-,-
COc1cc2c(cc1O)C(Cc1ccc(O)cc1)NCC2 (centres undefined),74.1,-,-,-,-
COc1ccc(-c2ccc3c(c2)c(C#Cc2ccsc2)c(-c2cc(OC)cc(OC)c2)n3C)cc1,.,.,.,-,-
CCOC(=O)c1cccc(NC(=O)[C@H](CSCc2ccccc2)N2Cc3ccccc3C2=O)c1,.,-,-,.,.
COc1ccc(NC(=O)c2ccco2)cc1NC(=O)COc1ccccc1Cl,.,-,.,.,.
O=c1c2sc3ccccc3c2n(Cc2ccc(F)cc2)c(=O)n1Cc1ccco1,.,-,-,.,.
COc1ccc(CNC(=O)c2ccc(Cn3c(=O)c4cccn4c4cccnc43)cc2)c(OC)c1,.,-,-,.,.
Cc1cc(NS(=O)(=O)c2ccc(NC(=O)c3ccc([N+](=O)[O-])c(Cl)c3)cc2)no1,.,.,.,-,-
Cc1cc(OCC(=O)O/N=C(\N)c2ccccc2)ccc1Br,-,-,30,-,-
COc1ccc(C(=O)CCN2CCN(c3ccc(OC)cc3)CC2)cc1,31,-,-,-,-
COc1ccc(C(C)=O)cc1COC(=O)C1CC(=O)N(Cc2ccccc2)C1 (centres undefined),-,-,-,53.8,-
O=C(C1CCCN(Cc2ccc3c(c2)OCO3)C1)N1CCCC1 (centres undefined),-,-,-,-,-
Cc1ccc(C(=O)NNC(=O)c2csc(N3CCOCC3)n2)o1,-,-,-,-,-
CCOC(=O)Cn1c(=O)n(C2CCCCC2)c2nc(-c3c(F)cccc3Cl)nc(C(N)=O)c21,.,-,-,.,.
CC(C)c1nn2c(=O)cc(COC(=O)c3cccs3)nc2s1,.,-,-,.,.
ON=C1c2ccccc2-c2ccc(O)cc21,.,.,.,-,-
O=C(CCC(=O)N1CCOc2ccc(Cl)cc21)NCCCN1CCOCC1,-,-,-,-,-
COc1ccc(NC(=O)CSC2=C(C#N)C(c3ccco3)C3=C(CCCC3=O)N2)c(OC)c1 (centres undefined),-,-,-,-,-
CC1=C(C(=O)Nc2cccc(C(=O)NC(C)C)c2)SCCO1,-,-,-,-,-
CC(C)=CCN1CCC(n2nccc2NC(=O)c2ccccc2Cl)CC1,-,-,-,-,-
SMILES,D2 antagonist,D2 PAM-1,D2 ag-1,D2 PAM-2,D2 ag-2
CC(C)(C)c1ccc(C(=O)NC2CCN(Cc3ccccc3)CC2)cc1,54,-,-,-,-
Cc1ccc(Cn2c(=N)c(C(=O)NCc3ccco3)cc3c(=O)n4ccccc4nc32)cc1,82.9,-,-,-,-
N/C(=N\OC(=O)c1ccccc1Cl)c1ccc(Cl)cc1,.,.,.,-,?
CCOCCc1nn2c(=O)cc(COC(=O)c3ccc(NC(=O)C(C)(C)C)cc3)nc2s1,.,-,.,.,.
COc1cc(OC)c2c(-c3ccccc3)cc(=O)oc2c1C(CC(=O)N1CCN(c2ccccc2)CC1)c1ccc(N(C)C)cc1 (centres undefined),48,-,-,-,-
O=C(C[n+]1cccc(CNC(=O)c2ccc(OC(F)F)cc2)c1)Nc1cc(C(F)(F)F)ccc1Cl,63,-,-,-,-
S=c1[nH]nc(C2CCCCC2)n1/N=C/c1ccc(Br)cc1,36.0,-,-,-,-
COCCCn1c(SCC(=O)Nc2ccccc2OC)nc2c(sc3ccccc32)c1=O,.,-,-,.,.
O=C(COC(=O)CCCC1=NS(=O)(=O)c2ccccc2N1)Nc1ccccc1,-,38,-,-,-
Cc1cc(S(=O)(=O)N2CCN=C2c2ccccc2)c(Cl)cc1Cl,-,-,30,-,-
O=C1Cc2cc(S(=O)(=O)NCc3ccccc3Cl)cc3c2N1CCC3,-,33.9,-,-,-
CCCC(=O)Nc1ccc(Oc2ccc(NC(=O)CCC)cc2)cc1,-,35.3,-,-,-
CCOc1ccc(-c2cc(NC(=O)c3ccccc3)c(C(=O)OC)s2)cc1,.,-,-,.,.
COc1ccc2cc(CN(CCc3ccccc3)Cc3nnnn3CC3CCCO3)c(=O)[nH]c2c1 (centres undefined),-,-,-,-,-
Cn1c(=O)oc2cc(NC(=O)CCl)ccc21,32,-,-,-,-
Cc1[nH]nc2c1C1(CCOCC1)C(C#N)=C(N)O2,-,-,-,-,-
Cc1ccc(SCC(=O)Nc2cccc(S(=O)(=O)N3CCOCC3)c2)cc1C,35,-,-,-,-
CC(C)CNc1oc(-c2ccco2)nc1C#N,-,36,-,-,-
COc1cc(-c2onc3ccc(Br)cc23)cc(OC)c1OC,-,-,-,58.7,?
COc1ccc(C(=O)C(CCCCC(CN(C)C)C(=O)c2ccc(OC)cc2)CN(C)C)cc1 (centres undefined),.,.,.,-,-
CCOC(=O)C1CCN(CC(O)COc2ccc(S(=O)(=O)N3CCCC3)cc2[N+](=O)[O-])CC1 (centres undefined),-,-,36.1,-,-
CC(NC(=O)c1ccco1)C(c1cccs1)N1CCN(c2ccccc2F)CC1 (centres undefined),-,37.7,-,-,-
COC(=O)C(C)Sc1nnc(SC(C)C(=O)OC)s1 (centres undefined),40,-,-,-,-
COC(=O)c1ccc(NC(=O)NC(C)c2c(-n3cccc3)sc(C)c2C)cc1 (centres undefined),.,-,.,.,.
O=C(COC(=O)[C@H](Cc1ccccc1)NC(=O)c1cccs1)Nc1ccccc1C(F)(F)F,-,-,-,-,-
SMILES,D2 antagonist,D2 PAM-1,D2 ag-1,D2 PAM-2,D2 ag-2
O=C(CSc1ncccn1)N/N=C/c1cccc(OC2CSC2)c1,36,-,-,-,-
Cc1ccc2oc(C(F)(F)C(F)F)cc(=O)c2c1,-,-,-,-,-
COc1cc(C2Nc3cccc4cccc(c34)N2)ccc1O,-,-,-,-,-
Cc1ccc(NC(=O)CSc2nc3[nH]c(=O)cc(O)c3s2)c(Br)c1,59,-,-,-,-
CCN(CC(=O)NCc1ccc(F)cc1)C(=O)/C=C/c1ccc(OC)c(S(=O)(=O)NC(C)C)c1,33,-,-,-,-
CCOC(=O)C1CCN(CC(=O)Nc2c(C(=O)OC)[nH]c3ccccc23)CC1,49,-,35,.,.
COCCCNC(=O)c1cn(Cc2c(F)cccc2Cl)nn1,32,-,-,-,-
